According to the supplement of paper PMC12808144:
A number with no mark means an inactive call.

test system: Mel-DCC-11-R; experiment: cell viability relative to DMSO control (fraction of DMSO control); higher = less cytotoxic, active = 0.8 or less; conditions: 1 µM; 120 h; vemurafenib co-treatment 0 µM
Description: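 Same 315-drug TargetMol library at 1 µM in duplicate, 120 h, ATPlite luminescence normalised to DMSO controls, on the vemurafenib-resistant subline Mel-DCC-11-R cultured alone or with 8 µM vemurafenib co-treatment (Mel-DCC-11-R + V).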

Compound	cell viability
CC(/C=C/C=C(\C)C(=O)O[C@@H]1O[C@H](CO[C@@H]2O[C@H](CO)[C@@H](O)[C@H](O)[C@H]2O)[C@@H](O)[C@H](O)[C@H]1O)=C\C=C\C=C(C)\C=C\C=C(/C)C(=O)O[C@@H]1O[C@H](CO[C@@H]2O[C@H](CO)[C@@H](O)[C@H](O)[C@H]2O)[C@@H](O)[C@H](O)[C@H]1O [Crocin]	0.985
CS(=O)(=O)c1ccc(C2=C(c3ccccc3)C(=O)OC2)cc1 [Rofecoxib]	0.862
CO[C@H]1C[C@@H]2CC[C@@H](C)[C@@](O)(O2)C(=O)C(=O)N2CCCC[C@H]2C(=O)O[C@H]([C@H](C)C[C@@H]2CC[C@@H](O)[C@H](OC)C2)CC(=O)[C@H](C)/C=C(\C)[C@@H](O)[C@@H](OC)C(=O)[C@H](C)C[C@H](C)/C=C/C=C/C=C/1C [Rapamycin]	1.54
C[C@H]1O[C@@H](n2cc(F)c(=O)[nH]c2=O)[C@H](O)[C@@H]1O [Doxifluridine]	1.08
COc1cc(Nc2c(C#N)cnc3cc(OCCCN4CCN(C)CC4)c(OC)cc23)c(Cl)cc1Cl [Bosutinib]	0.914
CC=Cc1ccc(OC)cc1 (stereo in doubt) [cis-Anethol]	1.26
CCc1cc2c(cc1N1CCC(N3CCOCC3)CC1)C(C)(C)c1[nH]c3cc(C#N)ccc3c1C2=O [Alectinib]	1.12
CC1=C(/C=C/C(C)=C/C=C/C(C)=C\C(=O)O)C(C)(C)CCC1 [Isotretinoin]	0.938
CCN(CC)C(=S)SSC(=S)N(CC)CC [Disulfiram]	0.442 (active)
NC(=O)c1cccc2cn(-c3ccc([C@@H]4CCCNC4)cc3)nc12 [Niraparib]	1.06
Cc1ccc(NC(=O)c2ccc(CN3CCN(C)CC3)cc2)cc1Nc1nccc(-c2cccnc2)n1 [Imatinib]	0.978
CC(=O)O.CC(C)C[C@H](NC(=O)[C@@H](COC(C)(C)C)NC(=O)[C@H](Cc1ccc(O)cc1)NC(=O)[C@H](CO)NC(=O)[C@H](Cc1c[nH]c2ccccc12)NC(=O)[C@H](Cc1cnc[nH]1)NC(=O)[C@@H]1CCC(=O)N1)C(=O)N[C@@H](CCCN=C(N)N)C(=O)N1CCC[C@H]1C(=O)NNC(N)=O [Goserelin acetate]	0.927
CO[C@H]1C[C@@H]2CC[C@@H](C)[C@@](O)(O2)C(=O)C(=O)N2CCCC[C@H]2C(=O)O[C@H]([C@H](C)C[C@@H]2CC[C@@H](OC(=O)C(C)(CO)CO)[C@H](OC)C2)CC(=O)[C@H](C)/C=C(\C)[C@@H](O)[C@@H](OC)C(=O)[C@H](C)C[C@H](C)/C=C/C=C/C=C/1C [Temsirolimus]	1.53
C=CC(=O)Nc1cc(Nc2nccc(-c3cn(C)c4ccccc34)n2)c(OC)cc1N(C)CCN(C)C [Osimertinib]	1.06
Nc1ncnc2c1ncn2[C@@H]1O[C@H](CO)[C@@H](O)[C@@H]1O [Vidarabine]	1.11
C[C@@H]1C[C@H]2[C@@H]3CCC4=CC(=O)C=C[C@]4(C)[C@@]3(F)[C@@H](O)C[C@]2(C)[C@@]1(O)C(=O)COP(=O)([O-])[O-].[Na+].[Na+] [Dexamethasone Sodium Phosphate]	1.16
C=CC(=O)Nc1cc(Nc2nccc(-c3cn(C)c4ccccc34)n2)c(OC)cc1N(C)CCN(C)C.CS(=O)(=O)O [Osimertinib mesylate]	1.21
Oc1cc(O)cc(/C=C/c2ccc(O)c(O)c2)c1 [Piceatannol]	0.982
CN(N=O)C(=O)N[C@@H]1[C@@H](O)[C@H](O)[C@@H](CO)O[C@@H]1O [Streptozocin]	0.976
CN(C)C/C=C/C(=O)Nc1cc2c(Nc3ccc(F)c(Cl)c3)ncnc2cc1O[C@H]1CCOC1 [Afatinib]	1.09

same assay, conditions: 1 µM; 120 h; vemurafenib co-treatment 8 µM

Compound	cell viability
CC(/C=C/C=C(\C)C(=O)O[C@@H]1O[C@H](CO[C@@H]2O[C@H](CO)[C@@H](O)[C@H](O)[C@H]2O)[C@@H](O)[C@H](O)[C@H]1O)=C\C=C\C=C(C)\C=C\C=C(/C)C(=O)O[C@@H]1O[C@H](CO[C@@H]2O[C@H](CO)[C@@H](O)[C@H](O)[C@H]2O)[C@@H](O)[C@H](O)[C@H]1O [Crocin]	1.03
CS(=O)(=O)c1ccc(C2=C(c3ccccc3)C(=O)OC2)cc1 [Rofecoxib]	0.825
CO[C@H]1C[C@@H]2CC[C@@H](C)[C@@](O)(O2)C(=O)C(=O)N2CCCC[C@H]2C(=O)O[C@H]([C@H](C)C[C@@H]2CC[C@@H](O)[C@H](OC)C2)CC(=O)[C@H](C)/C=C(\C)[C@@H](O)[C@@H](OC)C(=O)[C@H](C)C[C@H](C)/C=C/C=C/C=C/1C [Rapamycin]	0.783 (active)
C[C@H]1O[C@@H](n2cc(F)c(=O)[nH]c2=O)[C@H](O)[C@@H]1O [Doxifluridine]	1.21
COc1cc(Nc2c(C#N)cnc3cc(OCCCN4CCN(C)CC4)c(OC)cc23)c(Cl)cc1Cl [Bosutinib]	1.14
CC=Cc1ccc(OC)cc1 (stereo in doubt) [cis-Anethol]	0.591 (active)
CCc1cc2c(cc1N1CCC(N3CCOCC3)CC1)C(C)(C)c1[nH]c3cc(C#N)ccc3c1C2=O [Alectinib]	0.888
CC1=C(/C=C/C(C)=C/C=C/C(C)=C\C(=O)O)C(C)(C)CCC1 [Isotretinoin]	1.3
CCN(CC)C(=S)SSC(=S)N(CC)CC [Disulfiram]	0.108 (active)
NC(=O)c1cccc2cn(-c3ccc([C@@H]4CCCNC4)cc3)nc12 [Niraparib]	1.08
Cc1ccc(NC(=O)c2ccc(CN3CCN(C)CC3)cc2)cc1Nc1nccc(-c2cccnc2)n1 [Imatinib]	1.1
CC(=O)O.CC(C)C[C@H](NC(=O)[C@@H](COC(C)(C)C)NC(=O)[C@H](Cc1ccc(O)cc1)NC(=O)[C@H](CO)NC(=O)[C@H](Cc1c[nH]c2ccccc12)NC(=O)[C@H](Cc1cnc[nH]1)NC(=O)[C@@H]1CCC(=O)N1)C(=O)N[C@@H](CCCN=C(N)N)C(=O)N1CCC[C@H]1C(=O)NNC(N)=O [Goserelin acetate]	1.13
CO[C@H]1C[C@@H]2CC[C@@H](C)[C@@](O)(O2)C(=O)C(=O)N2CCCC[C@H]2C(=O)O[C@H]([C@H](C)C[C@@H]2CC[C@@H](OC(=O)C(C)(CO)CO)[C@H](OC)C2)CC(=O)[C@H](C)/C=C(\C)[C@@H](O)[C@@H](OC)C(=O)[C@H](C)C[C@H](C)/C=C/C=C/C=C/1C [Temsirolimus]	0.786 (active)
C=CC(=O)Nc1cc(Nc2nccc(-c3cn(C)c4ccccc34)n2)c(OC)cc1N(C)CCN(C)C [Osimertinib]	0.884
Nc1ncnc2c1ncn2[C@@H]1O[C@H](CO)[C@@H](O)[C@@H]1O [Vidarabine]	1.1
C[C@@H]1C[C@H]2[C@@H]3CCC4=CC(=O)C=C[C@]4(C)[C@@]3(F)[C@@H](O)C[C@]2(C)[C@@]1(O)C(=O)COP(=O)([O-])[O-].[Na+].[Na+] [Dexamethasone Sodium Phosphate]	0.927
C=CC(=O)Nc1cc(Nc2nccc(-c3cn(C)c4ccccc34)n2)c(OC)cc1N(C)CCN(C)C.CS(=O)(=O)O [Osimertinib mesylate]	0.744 (active)
Oc1cc(O)cc(/C=C/c2ccc(O)c(O)c2)c1 [Piceatannol]	1
CN(N=O)C(=O)N[C@@H]1[C@@H](O)[C@H](O)[C@@H](CO)O[C@@H]1O [Streptozocin]	1.1
CN(C)C/C=C/C(=O)Nc1cc2c(Nc3ccc(F)c(Cl)c3)ncnc2cc1O[C@H]1CCOC1 [Afatinib]	0.792 (active)
